Key:
Conditions in all cases: concentration: 1 μM, replicates: in singlicate; n = 1
ERK1 = test system: T1, ERK1
T1 construct: gene MAPK3

ERK2 = test system: T2, ERK2
T2 construct: gene MAPK1

ERK3 = test system: T3, ERK3
T3 construct: gene MAPK6

ERK4 = test system: T4, ERK4
T4 construct: gene MAPK4

ERK5 = test system: T5, ERK5
T5 construct: gene MAPK7

ERK8 = test system: T6, ERK8
T6 construct: gene MAPK15

ERN1 = test system: ERN1
FAK = test system: T7, FAK
T7 construct: gene PTK2

FER = test system: FER
FES = test system: FES
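Note: KINOMEscan kinase panel screen.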

| Structure (SMILES) | %Inh (ERK1) [%] | %Inh (ERK2) [%] | %Inh (ERK3) [%] | %Inh (ERK4) [%] | %Inh (ERK5) [%] | %Inh (ERK8) [%] | %Inh (ERN1) [%] | %Inh (FAK) [%] | %Inh (FER) [%] | %Inh (FES) [%] |
| --- | --- | --- | --- | --- | --- | --- | --- | --- | --- | --- |
| Cl.c1ccc(-c2ccc3c(Nc4ccc5[nH]ccc5c4)ccnc3c2)nc1 [GW440138] | 8 | 0 | 0 | 6 | 0 | 0 | 0 | 0 | 0 | 0 |
| Cc1cccc(NC(=O)Nc2ccc(Oc3ncnc4ccn(C)c34)cc2)c1 | 0 | 20 | 0 | 0 | 0 | 12 | 0 | 5 | 0 | 0 |
| Cc1ccc(S(=O)(=O)Nc2ccc(Nc3nccc(Nc4cccc5[nH]ncc45)n3)cc2)cc1 [GSK581271] | 0 | 0 | 0 | 5 | 0 | 28 | 0 | 0 | 7 | 0 |
| COC(=O)Nc1nc2ccc(Oc3ccc(NC(=O)Nc4cc(C(F)(F)F)ccc4F)cc3)cc2n1C.Cl [GW692089] | 0 | 0 | 0 | 0 | 0 | 72 | 0 | 0 | 21 | 3 |
| Nc1ncc(-c2ccc3nccc(-c4ccncc4)c3c2)cc1S(=O)(=O)N1CCOCC1 [GSK1627798] | 0 | 0 | 0 | 10 | 0 | 45 | 0 | 2 | 11 | 0 |
| Cl.Cl.NCC(NC(=O)c1cc(-c2ccccc2)c(-c2ccnc3[nH]ccc23)s1)c1ccccc1 (centres unmarked) [GSK1321561] | 6 | 16 | 0 | 8 | 0 | 0 | 0 | 0 | 36 | 0 |
| c1ccc(-c2cnc3nccnn23)cc1 [AH20685] | 8 | 0 | 0 | 0 | 0 | 0 | 0 | 0 | 0 | 11 |
| COc1cccc(NC(=O)NC2CCN(c3ccnc(Nc4cc(OC)c(OC)c(OC)c4)n3)C2)c1 (centres unmarked) [GSK1379763] | 0 | 0 | 7 | 25 | 0 | 0 | 7 | 0 | 0 | 8 |
| O=C(Nc1cccc(-c2nn3ccccc3c2-c2ccnc(Nc3cccc(C(F)(F)F)c3)n2)c1)c1c(F)cccc1F [GSK292658] | 0 | 0 | 0 | 0 | 0 | 9 | 0 | 0 | 3 | 0 |
| CCCCc1nn2ncccc2c1-c1ccnc(Nc2ccc(N3CCN(C)CC3)cc2)n1 [GW684941] | 0 | 0 | 46 | 0 | 0 | 63 | 0 | 0 | 47 | 14 |
| CCn1c(-c2nonc2N)nc2c(C#CC(C)(C)O)nc(OC[C@H](N)c3ccccc3)cc21 [GSK943949] | 0 | 3 | 0 | 0 | 0 | 7 | 4 | 0 | 0 | 0 |
| NCCCC(NC(=O)c1cc(Br)c(-c2ccnc3[nH]ccc23)s1)c1ccccc1.O=C(O)C(F)(F)F.O=C(O)C(F)(F)F (centres unmarked) [GSK1287544] | 12 | 22 | 0 | 0 | 0 | 43 | 22 | 0 | 0 | 1 |
| COc1ccc(-c2coc3ccc(-c4nnc(SCc5ccc(OC)c(C(F)(F)F)c5)o4)cc23)cc1 | 8 | 24 | 0 | 3 | 2 | 2 | 44 | 10 | 0 | 4 |
| Clc1ccc(-c2nn3ncccc3c2-c2ccnc(Nc3ccc4c(c3)OCCO4)n2)cc1 [GW829116] | 0 | 12 | 3 | 0 | 0 | 1 | 0 | 0 | 0 | 0 |
| Cc1ccc(C(=O)N2CC[C@@H](O)C2)cc1-n1c(C)cc(OCc2ccc(F)cc2F)c(Br)c1=O | 0 | 0 | 0 | 9 | 0 | 0 | 0 | 0 | 1 | 0 |
| COCCOCCOc1cc2ncc3c4ccc(C#N)cc4[nH]c3c2cc1OC | 9 | 6 | 2 | 0 | 0 | 36 | 0 | 16 | 0 | 17 |

| Structure (SMILES) | %Inh (ERK1) [%] | %Inh (ERK2) [%] | %Inh (ERK3) [%] | %Inh (ERK4) [%] | %Inh (ERK5) [%] | %Inh (ERK8) [%] | %Inh (ERN1) [%] | %Inh (FAK) [%] | %Inh (FER) [%] | %Inh (FES) [%] |
| --- | --- | --- | --- | --- | --- | --- | --- | --- | --- | --- |
| CC(C)c1nc(-c2cccc(NS(=O)(=O)c3c(F)cccc3F)c2F)c(-c2ccnc(Nc3ccc(N4CCOCC4)nc3)n2)s1 [GSK2008607] | 0 | 0 | 9 | 42 | 2 | 93.5 | 65 | 32 | 71 | 23 |
| COc1cccc(C(=O)Nc2cccc(Oc3ccc4nc(NC(=O)C5CC5)cn4n3)c2)c1 | 4 | 6 | 0 | 0 | 0 | 14 | 0 | 1 | 0 | 0 |
| Cc1ccc(C)c(NC(=O)NC2CCN(c3ccnc(Nc4ccc(F)cc4)n3)C2)c1 (centres unmarked) [GSK1379720] | 35 | 0 | 0 | 12 | 0 | 0 | 3 | 0 | 2 | 0 |
| O=C(Nc1ccccc1F)NC1CCN(c2ccnc(Nc3ccc(F)cc3)n2)CC1 [GSK1379800] | 3 | 0 | 20 | 0 | 0 | 0 | 0 | 0 | 15 | 0 |
| CCc1ccc(-c2ccc3c(c2)-c2c(cnn2C)S(=O)(=O)N3C)cc1 | 4 | 6 | 0 | 0 | 0 | 0 | 0 | 38 | 0 | 0 |
| COc1cc(Nc2nccc(N3CCC(NC(=O)Nc4cccc(C(C)=O)c4)C3)n2)cc(OC)c1OC (centres unmarked) [GSK1379753] | 0 | 0 | 9 | 15 | 0 | 0 | 5 | 0 | 22 | 0 |
| FC(F)(F)c1ccc(/C=C/c2cncnc2Nc2ccc3[nH]c(Cc4ccccc4)nc3c2)cc1 [GW709199] | 0 | 0 | 0 | 9 | 12 | 21 | 0 | 21 | 0 | 38 |
| Cl.c1ccc(-c2ccc3c(Nc4ccc5[nH]ncc5c4)ccnc3c2)nc1 [GW440137] | 10 | 0 | 4 | 34 | 0 | 0 | 5 | 0 | 15 | 0 |
| Cn1cc(-c2[nH]c3cc(NC(=O)[C@H](N)C4CCCCC4)cc4c3c2C=NNC4=O)cn1 | 33 | 22 | 0 | 6 | 27 | 55 | 21 | 5 | 13 | 0 |
| O=C(NC1CCN(c2ccnc(Nc3ccc(F)cc3)n2)C1)c1cc2ccccc2s1 (centres unmarked) [GSK1379716] | 4 | 23 | 1 | 31 | 0 | 0 | 0 | 0 | 44 | 12 |
| Fc1ccc(-c2ncn(C3CCNCC3)c2-c2ccnc(Oc3ccc(-c4ccccc4)cc3)n2)cc1 [SB-245391] | 47 | 2 | 0 | 15 | 9 | 31 | 45 | 12 | 0 | 27 |
| CN(c1ccc(NC(=O)Nc2cc(C(F)(F)F)ccc2F)cc1)c1ccnc(Nc2ccc(S(N)(=O)=O)cc2)n1 [GW809893] | 0 | 0 | 0 | 0 | 79 | 98.6 | 5 | 98.8 | 84 | 72 |
| Oc1cc(Nc2ccnc3cc(I)ccc23)ccc1F [GW552771] | 0 | 0 | 0 | 0 | 0 | 11 | 0 | 0 | 11 | 0 |
| Cc1ccc(F)c(C(=O)Nc2cccc(-c3nn4ccccc4c3-c3ccnc(Nc4cccc(F)c4)n3)c2)c1F [GSK361061] | 26 | 0 | 16 | 21 | 0 | 0 | 25 | 0 | 40 | 0 |
| C[C@@H](Oc1cc(-n2cnc3cc(-c4ccnc(NCCS(C)(=O)=O)c4)ccc32)sc1C(N)=O)c1ccccc1Cl [GSK907232] | 0 | 0 | 0 | 19 | 0 | 76 | 0 | 0 | 21 | 0 |
| O=C(Nc1cccc(-c2nn3ccccc3c2-c2ccnc(Nc3cccc(F)c3)n2)c1)c1c(F)ccc(F)c1Cl [GSK357952] | 0 | 0 | 0 | 0 | 0 | 20 | 17 | 0 | 45 | 6 |
